Experimental data reported in PubChem BioAssay.
Activity calls are given as the source filed them. No stated cut-off is given here; in the data, active means parasite load remaining mostly below about 12% (no sharp cut-off); inactive means mostly above about 10%.

Assay: liver-stage malaria parasite growth inhibition, primary screen, cell-based, HepG2, luciferase luminescence, HepG2 viability (AID 624349);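 further: 100% = mean of DMSO negative control wells on the same plate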
Details: P. berghei liver stage in HepG2, luciferase luminescence, concentration not given here; parasite load remaining: stronger effect = lower value; viability: measured here: HepG2 viability without parasites

SMILES | parasite load remaining | viability
NCC1OC(COC[C@@H]2C(O)[C@H](OC3C(O)C(N)CC(N)C3OC3OC(CN)C(O)C(O)C3N)O[C@@H]2CO)C(N)C(O)C1O (stereo partly specified) | 91.3% (inactive) | 89.7%
O=c1[nH]c(=O)n([C@H]2CC(O)[C@@H](CO)O2)cc1I (stereo partly specified) | 130% (inactive) | 96.5%
CC(C)(CS)C(=O)N1CCC[C@@H]1C(=O)O | 94.4% (inactive) | 94.8%
CC[C@H]1OC(=O)[C@H](C)[C@@H](O[C@H]2C[C@@](C)(OC)[C@@H](O)[C@H](C)O2)[C@H](C)[C@@H](O[C@H]2O[C@H](C)C[C@H](N(C)C)[C@H]2O)[C@](C)(O)C[C@@H](C)C(=O)[C@H](C)[C@@H](O)[C@]1(C)O | 97.5% (inactive) | 81.9%
C[C@H]1[C@H](C)CC[C@]2(C(=O)O)CC[C@]3(C)C(=CCC4[C@@]5(C)CC[C@H](O)C(C)(C)[C@@H]5CC[C@]43C)[C@H]12 (stereo partly specified) | 107% (inactive) | 92.7%
CC[C@@H]1OC(=O)[C@H](C)[C@H](O[C@H]2C[C@@](C)(OC)[C@@H](O)[C@H](C)O2)[C@@H](C)[C@@H](O[C@@H]2O[C@H](C)C[C@H](N(C)C)[C@H]2O)C(C)(O)C[C@@H](C)[C@@H]2NC(COCCOC)OC([C@H]2C)[C@]1(C)O (stereo partly specified) | 84.5% (inactive) | 77.5%
Cc1cc2ncc(-c3ccccc3)nc2cc1C | 40.3% (inactive) | 74.4%
CN1[C@@H]2CC[C@H]1CC(OC(=O)[C@@H](CO)c1ccccc1)C2 (stereo partly specified) | 111% (inactive) | 89%
C=C1CC[C@@H](O)C/C1=C/C=C1\CCC[C@]2(C)[C@@H]([C@H](C)/C=C/[C@@H](C)C(C)C)CC[C@@H]12 | 66.4% (inactive) | 88.3%
CC(C)(CO)[C@H](O)C(=O)NCCC(=O)O | 85.1% (inactive) | 77.3%
C=CC1=C(C(=O)O)N2C(=O)[C@@H](NC(=O)/C(=N/OCC(=O)O)c3csc(N)n3)[C@H]2SC1 (stereo in doubt) | 92.8% (inactive) | 73.2%
CCOC(=O)[C@@H](CCc1ccccc1)NC(C)C(=O)N1CCC[C@@H]1C(=O)O (stereo partly specified) | 94.8% (inactive) | 91.7%
Cc1nc(N)sc1-c1ccnc(Nc2cccc([N+](=O)[O-])c2)n1 | 60.6% (inactive) | 87.6%
